# Measured values published in PubChem BioAssay (NCI).
# Compounds without any hit were thinned out: in the full panel of roughly 83,000, 20% have a hit.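 A percent growth of 40 corresponds to 60% growth inhibition; 0 means no net growth; -100 means all cells died. Active threshold: below 10.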 Values without a mark were called inactive. Active and inactive are the calls of the source.
# Assays:
# Test in all cases: NCI-60 one-dose screen, 48 h (100 = growth as untreated, 0 = no growth, -100 = all killed)
# Conditions in all cases: 10 µM unless noted
# DU-145 prostate = tested on: DU-145 prostate
# K-562 leukemia = tested on: K-562 leukemia
# MALME-3M melanoma = tested on: MALME-3M melanoma
# MDA-MB-231 breast = tested on: MDA-MB-231 breast
# RXF 393 renal = tested on: RXF 393 renal
# SF-268 CNS = tested on: SF-268 CNS
# SF-295 CNS = tested on: SF-295 CNS
# SF-539 CNS = tested on: SF-539 CNS
# UACC-257 melanoma = tested on: UACC-257 melanoma
# M14 melanoma = tested on: M14 melanoma
# HT29 colon = tested on: HT29 colon
# SNB-75 CNS = tested on: SNB-75 CNS
# SNB-19 CNS = tested on: SNB-19 CNS
# U251 CNS = tested on: U251 CNS
# PC-3 prostate = tested on: PC-3 prostate
# SK-MEL-5 melanoma = tested on: SK-MEL-5 melanoma
# UACC-62 melanoma = tested on: UACC-62 melanoma
# LOX IMVI melanoma = tested on: LOX IMVI melanoma
# SK-MEL-28 melanoma = tested on: SK-MEL-28 melanoma
# HCT-15 colon = tested on: HCT-15 colon
SMILES,growth (DU-145 prostate),growth (K-562 leukemia),growth (MALME-3M melanoma),growth (MDA-MB-231 breast),growth (RXF 393 renal),growth (SF-268 CNS),growth (SF-295 CNS),growth (SF-539 CNS),growth (UACC-257 melanoma) [%],growth (M14 melanoma),growth (HT29 colon),growth (SNB-75 CNS) [%],growth (SNB-19 CNS),growth (U251 CNS),growth (PC-3 prostate),growth (SK-MEL-5 melanoma),growth (UACC-62 melanoma) [%],growth (LOX IMVI melanoma),growth (SK-MEL-28 melanoma),growth (HCT-15 colon)
CCN(CC)CCCC(C)Nc1c(C)cnc2cc(Cl)c(C)cc12 (stereo not drawn),91.7%,3.57% (active),110%,73.5%,69.3%,87.6%,84.8%,72.3%,112,7.11% (active),40%,95.5,99.9%,84.7%,87.8%,90.2%,109,81.2%,85.4%,
COc1cccc(-c2cc(-c3cc4ccccc4oc3=O)nc(N)n2)c1,112%,99%,121%,90.4%,108%,101%,125%,132%,108,100%,117%,,106%,110%,89.3%,95%,104,95.4%,91.7%,107%
O=C(Nc1ccc(-n2cc(-c3ccncc3)c(-c3ccc(Cl)c(O)c3)n2)cc1)c1ccc(Cl)c(Cl)c1,61.8%,10.3%,43.6%,31.5%,-52.1% (active),61.1%,-50.3% (active),23.5%,58.6,-65.8% (active),-34.7% (active),,77.1%,34.1%,17.2%,-99.3% (active),11.3,29.1%,-7.55% (active),
COc1ccc2c(N)ncc(C#Cc3cc(C(=O)Nc4ccc(CN5CCN(C)CC5)c(C(F)(F)F)c4)cnc3C)c2c1,-89.2% (active),-63.4% (active),-81.9% (active),-85% (active),-73.4% (active),6.51% (active),63%,-93.4% (active),27.4,-78.1% (active),-78.3% (active),,-82.2% (active),-92.2% (active),-69.4% (active),-51.4% (active),28.2,-71.4% (active),-80.2% (active),-76.2% (active)
Cc1nc(N)sc1C(=O)NCCO,105%,145%,-3.05% (active),101%,106%,98.6%,108%,105%,110,112%,112%,,101%,106%,,103%,93.8,104%,113%,108%
